Hits are enriched below; roughly 1.6% of the tested compounds scored in any of these assays.
KCNQ2 block: KCNQ2 (rat) channel inhibition | hit rate 1.1% among 310,000 | AID 2156 | B-score at 10 µM | CHO-K1 KCNQ2, FluxOR thallium flux, 20 min; active compounds read low;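 active means fluorescence ratio B-score at most minus 3 library SDs, with starting brightness B-score within 2 library SDs, cut at about -5.5 in these data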
Target sequence (O88943 whole entry, looked up): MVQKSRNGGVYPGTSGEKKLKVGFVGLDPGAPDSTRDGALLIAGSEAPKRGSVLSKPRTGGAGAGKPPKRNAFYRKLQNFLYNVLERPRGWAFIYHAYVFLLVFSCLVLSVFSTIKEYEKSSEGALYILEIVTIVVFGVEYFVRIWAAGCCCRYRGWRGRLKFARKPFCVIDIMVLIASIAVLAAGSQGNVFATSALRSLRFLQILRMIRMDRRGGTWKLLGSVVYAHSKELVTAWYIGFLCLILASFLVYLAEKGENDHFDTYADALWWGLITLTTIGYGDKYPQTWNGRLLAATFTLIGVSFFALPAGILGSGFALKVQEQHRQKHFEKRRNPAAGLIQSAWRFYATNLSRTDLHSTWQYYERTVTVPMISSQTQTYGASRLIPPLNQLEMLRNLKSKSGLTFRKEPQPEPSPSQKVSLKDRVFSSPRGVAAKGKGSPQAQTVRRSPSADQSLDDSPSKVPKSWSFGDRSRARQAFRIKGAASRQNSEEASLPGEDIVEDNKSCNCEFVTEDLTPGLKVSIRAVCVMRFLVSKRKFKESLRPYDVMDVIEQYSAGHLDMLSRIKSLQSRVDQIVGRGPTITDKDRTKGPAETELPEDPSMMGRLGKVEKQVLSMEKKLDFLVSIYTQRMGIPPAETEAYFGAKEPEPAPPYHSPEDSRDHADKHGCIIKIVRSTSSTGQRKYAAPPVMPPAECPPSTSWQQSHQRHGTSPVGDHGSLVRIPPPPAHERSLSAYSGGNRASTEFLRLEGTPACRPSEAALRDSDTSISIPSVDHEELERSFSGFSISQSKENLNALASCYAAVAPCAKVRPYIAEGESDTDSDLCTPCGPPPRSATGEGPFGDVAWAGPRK
KCNQ2 enhance: enhances the rat KCNQ2 potassium channel | O88943 | CHO-K1 KCNQ2, FluxOR thallium flux fluorescence; active compounds read high | B-score at 10 µM | hit rate 0.54% among 310,000 | AID 2239;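 active means fluorescence ratio B-score at least 3 SD of library B-scores, with initial fluorescence B-score within 3 of them, cut at about 5.3 in these data; same plate scores as AID 2156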;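 further: B-score of peak minus minimum over baseline fluorescence ratio after K+ and Tl+ stimulus; positive B-score means potentiation of KCNQ2 with more thallium influx and brighter signal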
KCNQ2 block conf: confirmation of rat KCNQ2 potassium channel inhibitors. shares compounds with KCNQ2 block. KCNQ2-expressing cells, thallium flux, inhibition; active compounds read low. activity change, negative = inhibition, % at 10 µM. hit rate 57% among 1,000. AID 493025
KCNQ1 spec: selectivity of KCNQ2 inhibitors against human KCNQ1. shares compounds with KCNQ2 block. KCNQ1-expressing cells, FluxOR thallium flux fluorescence; active compounds read low. activity change, negative = inhibition, % at 10 µM. hit rate 15% among 1,000. AID 493026;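 active means activity change at least 3 SD of negative controls below their mean in both duplicate wells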;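 further: CHO cells stably transfected with KCNQ1 and depolarized by potassium stimulus; peak minus minimum fluorescence over baseline after thallium addition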
CHO Tl ctr: counter-screen for KCNQ2 inhibitors: effect in parental CHO cells | AID 493029 | shares compounds with KCNQ2 block | thallium flux counter-screen; active compounds read low | hit rate 14% among 1,000 | activity change, % at 10 µM
KCNQ2 patch conf: rat KCNQ2 inhibition confirmed by electrophysiology; calls only at 10 µM; shares compounds with KCNQ2 block; hit rate 49% among 550; KCNQ2-expressing cells, automated patch clamp current
Large screens that a line does not name were inactive (follow-up assays come after a bar, where shown). Unless noted, how the calls were made is not given here.

CCCCn1cnc2c(c(-c3ccccc3)c(-c3ccccc3)n2Cc2ccco2)c1=N	KCNQ2 block -7.6 | KCNQ2 block conf -27% | KCNQ1 spec inactive | CHO Tl ctr inactive | KCNQ2 patch conf inactive
CC(C)(C)NC(=O)c1ccccc1-c1nc(-c2ccccc2Cl)no1	none (no result: KCNQ2 enhance)
CC(C)(C)c1ccc(-c2nnc(SCCC#N)n2C2CCCC2)cc1	KCNQ2 block -8.48 | KCNQ2 block conf -28.0% | KCNQ1 spec inactive | CHO Tl ctr inactive | KCNQ2 patch conf inactive
COc1cc(NC(=O)[C@@H](NC(=O)N2CCn3c2nc2ccccc23)C(C)C)cc(OC)c1	none (no result: KCNQ2 enhance)
COc1ccccc1NC(=O)C1CC(O)CN1C(=O)Oc1ccccc1 (stereo not drawn)	none (no result: KCNQ2 enhance)
COc1cc(CNCc2cccc3ccccc23)cc(OC)c1	none (no result: KCNQ2 enhance)
CC(=O)Nc1ccc(N2C(C(C)=O)=NN(c3ccccc3)C2c2cccs2)cc1 (stereo not drawn)	none
COc1cc(/C=N/N=C(N)N)ccc1OCc1ccccc1Cl	KCNQ2 block -10 | KCNQ2 block conf -26% | KCNQ1 spec inactive | CHO Tl ctr inactive | KCNQ2 patch conf inactive
COc1ccccc1N1CCN(C(=O)c2ccc(C(C)(C)C)cc2)CC1	none (no result: KCNQ2 enhance)
COc1ccc(NC(=O)c2sc3nc(N4CCOCC4)c4c(c3c2N)CC(C)(C)OC4)cc1	none (no result: KCNQ2 enhance)
O=C(NC1CCCCC1)N(Cc1ccccc1)Cc1ccco1	KCNQ2 block -8.1 | KCNQ2 block conf inactive | KCNQ1 spec inactive | CHO Tl ctr inactive
NC(N)=NC(=S)Nc1ccc(Cl)cc1	none
Cc1csc(NC(=O)CSc2nnc(NC(=O)COc3ccccc3)s2)n1	none
COC(=O)C(Cc1ccccc1)NCC(=O)Nc1cccc(Cl)c1C (stereo not drawn)	KCNQ2 block -8.17 | KCNQ2 block conf -36.0% | KCNQ1 spec inactive | CHO Tl ctr inactive | KCNQ2 patch conf active
Cc1ccc2c(C)c(C(=O)N3CCN(c4ncccn4)CC3)oc2c1C	KCNQ2 block -8.6 | KCNQ2 block conf -29% | KCNQ1 spec inactive | CHO Tl ctr inactive | KCNQ2 patch conf active
O=C(Nc1nc(-c2ccccc2)cs1)C1CCCCN1S(=O)(=O)c1ccc(Cl)cc1 (stereo not drawn)	KCNQ2 block -8.9 | KCNQ2 block conf inactive | KCNQ1 spec inactive | CHO Tl ctr inactive
Cn1c(=O)n(C)c2cc(NC(=O)CSc3nc4ccccc4c(=O)[nH]3)ccc21	none (no result: KCNQ2 enhance)
O=[N+]([O-])c1cncc([N+](=O)[O-])c1Nc1cccc(O)c1	none (no result: KCNQ2 enhance)
CSc1nc(-c2ccc(C)cc2)[nH]c1S(=O)(=O)c1ccccc1	none (no result: KCNQ2 enhance)
Cc1c(C(=O)Oc2cccc3ccccc23)cnn1-c1ccccc1	KCNQ2 block -9.3 | KCNQ2 block conf inactive | KCNQ1 spec inactive | CHO Tl ctr inactive
O=C1CCC(C(=O)N2CCc3c(Cl)cccc3C2)CN1CCCN1CCOCC1 (stereo not drawn)	none (no result: KCNQ2 enhance)
Cc1nc(N2CCN(c3ccccn3)CC2)c2c(C)c(C(=O)Nc3c(F)cc(F)cc3Br)sc2n1	none (no result: KCNQ2 enhance)
COc1ccc(CN(CC2CCC(C(=O)O)CC2)C(=S)Nc2ccc(C)c(Cl)c2)cc1 (stereo not drawn)	none (no result: KCNQ2 enhance)
COc1ccc(C(CNC(=O)COc2ccc(C)c(C)c2)N2CCCCC2)cc1 (stereo not drawn)	none (no result: KCNQ2 enhance)
O=C(NC1CCCCC1)NC1CC2CCC(C1)N2Cc1nnnn1Cc1ccc2c(c1)OCO2 (stereo not drawn)	none (no result: KCNQ2 enhance)
O=C(COC(=O)CC12CC3CC(CC(C3)C1)C2)Nc1cccnc1Cl	KCNQ2 block -7.3 | KCNQ2 block conf -38% | KCNQ1 spec inactive | CHO Tl ctr inactive | KCNQ2 patch conf active
COc1cc(-c2nc3cccc(C)n3c2NCC2CCCO2)ccc1O (stereo not drawn)	KCNQ2 block -8.6 | KCNQ2 block conf inactive | KCNQ1 spec inactive | CHO Tl ctr inactive
O=[N+]([O-])c1cc(-c2cnc3ccccc3n2)ccc1Oc1ccc(F)cc1	KCNQ2 block -8.4 | KCNQ2 block conf -20% | KCNQ1 spec inactive | CHO Tl ctr inactive | KCNQ2 patch conf inactive
Cc1cc(C(C)(C)C)oc1C(=O)N(CC(=O)NC1CCCC1)Cc1ccccc1	none (no result: KCNQ2 enhance)
O=C(C1CCN(S(=O)(=O)c2ccc(F)cc2)CC1)N1CCOCC1	none
CN(CC(=O)Nc1cccc2ccccc12)C(=O)/C=C/c1cccs1	none (no result: KCNQ2 enhance)
CSCCC(NC(=O)COc1ccccc1)C(=O)NC1CCC(C)CC1 (stereo not drawn)	none (no result: KCNQ2 enhance)
COc1ccc(NCc2nnc(SCc3ccc(Cl)cc3)n2-c2ccccc2)cc1	none (no result: KCNQ2 enhance)
